# Results reported in the supplement of paper PMC6555819.
# What was measured:
# Test in all cases: PBM binding z-score (relative to random genomic background probes); higher = stronger binding; sequences stand for … in GC…GCGATTGACAGCGTAGAATGAAGG
# [1] = system: RARb homodimer (NR concentration 270 nM)
# How it was run: (§1)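 On custom Agilent 4×180K arrays, double-stranded probes with 34-nt variable regions carried direct-repeat seeds, single-nucleotide variants, half-site ablations or random human genomic background. Ligand-free nuclear receptor dimers were applied for 1 h, and binding was read with antibodies against each partner (one per run). Binding z-scores come from regression-normalized fluorescence, with the random background probes as reference.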
# [2] = system: RARg:RXRa (NR concentration 270 nM, RXRa partner concentration 90 nM)
# How it was run: as §1
# [3] = system: RARg homodimer (NR concentration 270 nM)
# How it was run: as §1
# [4] = system: RXRa DBDmut IVT, anti-RXR (DBD mutation: RXRa K156A/R161A, NR concentration 90 nM)
# How it was run: as §1
# [5] = system: RXRa homodimer (NR concentration 180 nM)
# How it was run: as §1
# [6] = system: THRa:RXRa (NR concentration 90 nM, RXRa partner concentration 90 nM)
# How it was run: as §1
# [7] = system: THRa homodimer (NR concentration 90 nM)
# How it was run: as §1
# [8] = system: VDR homodimer (NR concentration 270 nM)
# How it was run: as §1
Sequence,PBM binding z-score [1],PBM binding z-score [2],PBM binding z-score [3],PBM binding z-score [4],PBM binding z-score [5],PBM binding z-score [6],PBM binding z-score [7],PBM binding z-score [8]
CCGAGTAGGTTATGCGGCATTCAGGCAACGGTGA,0.275,0.0373,-0.0255,-0.0566,0.274,-0.034,0.263,-0.167
GAGACAGGGTCAAGGCCAGAGTACGCGTATTGAT,3.45,5.32,5.34,1.95,6.25,3.52,1.06,1.98
TTACCAAGGTGAAAGGTCGTTTATGCACGCCTTG,2.24,3.89,1.62,1.14,5.38,3.17,0.854,2.03
AGAATGAGGTTATTACGATCAGGGAATTGCGGTC,1.07,1.35,1.1,2.37,2.06,2.44,0.982,1.6
CCAGACAGGTGAGGAGGTAACTCAGCCTCGATTA,0.852,0.397,0.304,-0.0213,0.216,0.684,0.59,0.177
TAGACTAGGTCATGGGCCAGTATACCACGCGAAC,2.68,3.79,4.47,-0.0129,2.96,2.73,0.989,0.435
CTACAAAGGTGAACAAGGTCGTTGATTACTATTC,3.33,3.64,3.01,1.76,3.64,3.69,1.37,2.51
